The supplement of paper PMC13380429

Tested on: Vero E6 infected with SARS-CoV-2
Assay: inhibition of SARS-CoV-2 cytopathic effect; higher = more antiviral protection, active = above 15
Conditions: 100 nM; 48 h

Compound	inhibition of SARS-CoV-2 cytopathic effect
O=C(O)C(F)(F)C(F)(F)C(F)(F)C(F)(F)C(F)(F)C(F)(F)C(F)(F)F [ammonium-perfluorocaprylate]	0.56% (inactive)
Fc1ccc2c(CCNCc3cccc(OCC(F)(F)C(F)F)c3)c[nH]c2c1 [idalopirdine]	0.82% (inactive)
C=CC[C@]1(O)CC[C@H]2[C@@H]3CCC4=CCCC[C@@H]4[C@H]3CC[C@@]21C [allylestrenol]	1.52% (inactive)
CSc1ccc(OCc2ncc([N+](=O)[O-])n2C)cc1 [fexinidazole]	-1.88% (inactive)
c1cc(OCCN2CCCCC2)cc(-c2n[nH]c3ccc(-c4nnc[nH]4)cc23)c1	-0.96% (inactive)
CCCC(=O)C1(c2ccccc2)CCN(C(=O)[C@@H](Cc2ccc(OC)cc2)NC(=O)[C@@H](N)Cc2cncn2C)CC1	0.17% (inactive)
COc1ccc2c(c1)c(CC(=O)N1CCOCC1)c(C)n2C(=O)c1ccc(Cl)cc1	1.8% (inactive)
N#CC(Cc1ccc(O)cc1)c1ccc(O)cc1 (centres undefined) [diarylpropionitrile]	-1.11% (inactive)
OC[C@H]1O[C@H](O[C@H]2O[C@H](CO)[C@@H](O)[C@H](O)[C@H]2O)[C@H](O)[C@@H](O)[C@@H]1O [cabaletta]	5.33% (inactive)
